G9a inh: G9a (human) methyltransferase inhibition; G9a H3K9 monomethylation, AlphaScreen, 2 h; Potency, µM (top dose mostly 102 µM), inactives show at the highest dose activity, negative = inhibition, most hits filed as inhibitors; hit rate 8.8% among 350,000; note: % is set by controls: 0 for no effect and ±100 for the full control effect; nearly all actives have a fitted effect of over 75% in size
Target sequence (Q96KQ7 913-1193 limits assumed): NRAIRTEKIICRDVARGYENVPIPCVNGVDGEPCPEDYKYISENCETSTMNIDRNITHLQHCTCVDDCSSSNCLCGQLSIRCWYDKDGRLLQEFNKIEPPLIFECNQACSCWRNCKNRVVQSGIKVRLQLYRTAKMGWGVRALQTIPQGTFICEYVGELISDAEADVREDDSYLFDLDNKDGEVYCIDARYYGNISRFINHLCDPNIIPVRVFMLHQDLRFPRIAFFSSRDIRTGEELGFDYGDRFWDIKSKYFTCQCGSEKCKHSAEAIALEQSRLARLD
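Enzyme 20 nM + cpd, 15 min RT; add b-H3K9 pep 500 nM / SAM 20 uM; 2 h RT; anti-H3K9me1 Ab 0.5 ug/mL + SA donor / anti-rabbit acceptor beads 20 ug/mL each, 10 min; AlphaScreen read.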
VDR inhibitor: blocks the human vitamin D receptor | VDR-SRC2-3 peptide fluorescence polarization, 2 h | Potency, µM, inactives show max response, negative = inhibition, actives largely listed as inhibitors | hit rate 0.93% among 400,000; note: % is set by controls: 0 for no effect and ±100 for the full control effect
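Compounds are added to VDR with labelled SRC2-3 coactivator peptide and held 2 h at room temperature. Inhibition of the VDR–peptide interaction is then read as a change in fluorescence polarization.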
BAZ2B block: BAZ2B (human) inhibition; Q9UIF8; AlphaScreen BAZ2B-H3K14Ac peptide displacement; Potency, µM (titrated, usually from 114 µM), for inactives: top-dose activity change, negative = inhibition, usual class: inhibitors; hit rate 4.4% among 360,000; AID 504333; note: % is set by controls: 0 for no effect and ±100 for the full control effect; nearly all actives have a fitted effect of over 60% in size
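AlphaScreen displacement: compounds (up to 110uM) incubated 30 min at room temperature with a preformed 50 nM BAZ2B/50 nM biotinylated H3K14Ac peptide complex in PBS pH 7.4 with Tween-20. Donor and acceptor beads at 10 ug/mL final added, 20 min light-protected before reading.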
JMJD2A Tudor inh: JMJD2A Tudor domain (human) inhibition. O75164. AlphaScreen JMJD2A-Tudor / H3K4me3 peptide binding. Potency, µM (top dose mostly 114 µM), without a hit: top-dose activity change, negative = inhibition, usual class: inhibitors. hit rate 4.4% among 390,000; note: % is set by controls: 0 for no effect and ±100 for the full control effect; nearly all actives have a fitted effect of over 50% in size
PLK1 PBD inh: PLK1 (human) polo-box domain binding inhibition. Plk1 PBD binding of FITC phosphopeptide, fluorescence polarization. Potency, µM, for inactives: max response, negative = inhibition, hits mostly inhibitors. hit rate 2.8% among 360,000; note: series mostly up to about 57 µM; % is set by controls: 0 for no effect and ±100 for the full control effect; nearly all actives have a fitted effect of over 65% in size
HP1b binding inh: inhibitors of HP1-beta chromodomain binding to methylated histone tails | P83916 | AlphaScreen HP1-beta / biotin-H3K9me3 peptide binding | Potency, µM (top dose mostly 114 µM), without a hit: top-dose activity change, negative = inhibition, actives largely listed as inhibitors | hit rate 0.56% among 390,000 | AID 540317; note: nearly all actives have a fitted effect of over 70% in size
Target sequence (P83916 whole entry, looked up): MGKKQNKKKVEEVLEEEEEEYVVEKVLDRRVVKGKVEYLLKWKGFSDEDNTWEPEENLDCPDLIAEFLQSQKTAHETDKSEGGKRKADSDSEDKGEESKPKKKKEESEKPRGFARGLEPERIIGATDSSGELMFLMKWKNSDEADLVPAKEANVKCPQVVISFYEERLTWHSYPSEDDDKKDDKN
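Compound inhibition of the preformed complex between 50 nM HP1-beta and 50 nM biotinylated H3K9me3 peptide was read by AlphaScreen. Buffer was PBS pH 7.4 with 0.01% Tween-20. Incubations ran 30 min at room temperature, with 10 ug/mL donor/acceptor beads.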
* marks the source's active call; other numbers are inactive results; [ ] = remark or other dose. Only some compounds are listed: those with a hit (about 11% of all), similar ones and a draw of the others. Calls come from the whole dose curve; as a rule, active = well fitted curve in the direction sought with a large enough effect; inconclusive = small, poorly fitted or top-dose-only effect, or another doubt; inactive = no such curve, though single readings can be large; an effect the other way counts as inactive or inconclusive. Potency is the fitted concentration of half-maximal effect.

`Oc1ccc(Br)cc1CNc1cccc2cccnc12` gave G9a inh 16%[0.501 µM], VDR inhibitor -13%, BAZ2B block inconclusive, JMJD2A Tudor inh inconclusive, PLK1 PBD inh -16% and HP1b binding inh 19%.
For COCCN(CCOC)C(=O)C12CCC(C)(C(=O)C1)C2(C)C (stereo not drawn) the results were G9a inh 50µM*, VDR inhibitor 16%, BAZ2B block -5%, JMJD2A Tudor inh -10%, PLK1 PBD inh -4% and HP1b binding inh 10%.
For O=C(OC(C(=O)Nc1ccc(Cl)c(C(F)(F)F)c1)c1ccccc1)C1=COCCO1 (stereo not drawn) the results were G9a inh 3%[59 µM], VDR inhibitor 2%, BAZ2B block 3%, JMJD2A Tudor inh -18%, PLK1 PBD inh 2% and HP1b binding inh 16%.
Cc1ccccc1-c1nc(NC2CCNCC2)c2ccccc2n1 was read as VDR inhibitor 2%.
Screening O=C(CSc1nncc(=O)[nH]1)NCc1ccccc1 returned G9a inh 56µM*, VDR inhibitor 6%, BAZ2B block inconclusive, JMJD2A Tudor inh 40µM*, PLK1 PBD inh 27µM* and HP1b binding inh 0%.
For O=C1CCc2cc(S(=O)(=O)Nc3ccccc3-c3ccccc3)ccc2N1 the results were JMJD2A Tudor inh -20%.
For CSc1nc2[nH]ncc2c(=O)[nH]1 the results were G9a inh -18%[59 µM], VDR inhibitor -14%, BAZ2B block 3%, JMJD2A Tudor inh -9%, PLK1 PBD inh -18% and HP1b binding inh 30%.
For O=C(c1ccc(NS(=O)(=O)c2ccc(F)cc2)cc1)N1CCCCC1 the results were G9a inh 45µM*, VDR inhibitor -13%, BAZ2B block 7%, JMJD2A Tudor inh -8%, PLK1 PBD inh -16% and HP1b binding inh 8%.
Cc1ccc(C)c(N2CCN(c3nc4ccccc4c(=O)n3-c3ccc(Cl)cc3)CC2)c1 was read as G9a inh -30%[59 µM], VDR inhibitor -7%, JMJD2A Tudor inh -18% and HP1b binding inh 11%.
COc1ccc(-n2c(NN)nc3sc4c(c3c2=O)CCCC4)cc1 was read as G9a inh 50µM*, VDR inhibitor -8%, BAZ2B block -3%, JMJD2A Tudor inh -33%, PLK1 PBD inh -6% and HP1b binding inh 21%.
Screening COc1cc2ncc(-c3ccccc3)nc2cc1OC returned G9a inh 50%[59 µM] and VDR inhibitor -2%.
`Cc1ccc(OCc2ccc(C(=O)N3CCCC3)o2)c([N+](=O)[O-])c1` gave G9a inh inconclusive, VDR inhibitor 3%, BAZ2B block -17%, JMJD2A Tudor inh -16%, PLK1 PBD inh -11% and HP1b binding inh 8%.
For O=C(CSc1ccccc1F)NC(=O)NCc1ccco1 the results were G9a inh -32%, VDR inhibitor -14%, BAZ2B block 40µM*, JMJD2A Tudor inh -21%, PLK1 PBD inh inconclusive and HP1b binding inh 11%.
`O=C1CS(=O)(=O)N(Cc2ccc(F)cc2)c2ccccc21` gave VDR inhibitor 79µM*, JMJD2A Tudor inh -16%, PLK1 PBD inh -11% and HP1b binding inh 39%.
Screening O=C(Nc1ccc2oc(-c3cccnc3)nc2c1)c1ccco1 returned G9a inh 50µM*, VDR inhibitor 8%, BAZ2B block -32%, JMJD2A Tudor inh -13%, PLK1 PBD inh -8% and HP1b binding inh 35%.
Screening CC12CCC(C)(c3nc4ccccc4nc31)C2(C)C returned G9a inh 15%[59 µM], VDR inhibitor 1%, BAZ2B block 3%, JMJD2A Tudor inh inconclusive, PLK1 PBD inh 30µM* and HP1b binding inh 1%.
CN(Cc1n[nH]c(=S)n1C)S(=O)(=O)c1ccccc1 was read as VDR inhibitor 7%, BAZ2B block 2%, JMJD2A Tudor inh 5.6µM*, PLK1 PBD inh -6% and HP1b binding inh 26%.
`Cc1c(S(=O)(=O)N2CCN(c3ccccc3)CC2)c(=O)n(C)c(=O)n1C` gave G9a inh inconclusive, VDR inhibitor 27%, BAZ2B block -19%, JMJD2A Tudor inh -7%, PLK1 PBD inh -14% and HP1b binding inh 16%.
`c1coc(-c2ccnc(-n3cccc3)n2)c1` gave G9a inh inconclusive, VDR inhibitor -7%, BAZ2B block -2%, JMJD2A Tudor inh -4%, PLK1 PBD inh 2% and HP1b binding inh 22%.
For O=C(c1ccccc1F)N1CCN(c2cccc(C(F)(F)F)c2)CC1 the results were G9a inh 3%[59 µM], VDR inhibitor -16%, BAZ2B block 9%, JMJD2A Tudor inh 1%, PLK1 PBD inh 5% and HP1b binding inh 18%.
Screening CCOC(=O)c1ccc(Oc2nc(C)nc3c2oc2ccccc23)cc1 returned G9a inh 4%[59 µM], VDR inhibitor -3%, BAZ2B block 5%, JMJD2A Tudor inh -8% and HP1b binding inh 36%.
For Nc1nc(NC(=O)c2ccc(F)cc2)ns1 the results were G9a inh -33%[12.7 µM], VDR inhibitor inconclusive, BAZ2B block -8%, JMJD2A Tudor inh inconclusive, PLK1 PBD inh 30µM* and HP1b binding inh 19%.
`Cc1cc(Cl)c2c(c1)[C@]1(C(=O)N2)[C@@H]2C(=O)N(Cc3ccccc3)C(=O)[C@@H]2[C@@H]2CCCN21` gave G9a inh 45µM*, VDR inhibitor 16%, BAZ2B block inconclusive, JMJD2A Tudor inh -31%[57.1 µM], PLK1 PBD inh -16% and HP1b binding inh 18%.
COc1ccc(CN(Cc2ccccn2)S(=O)(=O)c2ccc(-n3cnnn3)cc2)cc1 was read as G9a inh 11%, VDR inhibitor -2%, BAZ2B block -11%, JMJD2A Tudor inh -17%, PLK1 PBD inh -1% and HP1b binding inh 17%.
`Cc1ccc2nc(-c3ccc(NC(=O)COC(=O)c4cncc(Br)c4)cc3)sc2c1` gave G9a inh 25µM*, VDR inhibitor -5%, BAZ2B block -5%, JMJD2A Tudor inh -5%, PLK1 PBD inh -17% and HP1b binding inh 12%.
`N#Cc1c(-c2ccccc2)cc(-c2ccccc2)nc1SCC(O)CS(=O)(=O)Cc1ccccc1` (stereo not drawn) gave G9a inh 4.5µM*, VDR inhibitor inconclusive, BAZ2B block -14%, JMJD2A Tudor inh -25% and HP1b binding inh -17%.
CC(C)c1ccc2c(c1)-c1ccccc1S(=O)(=O)N2CC(=O)N1CCCCC1 was read as G9a inh -29%[59 µM], VDR inhibitor 2%, BAZ2B block -11%, JMJD2A Tudor inh -16% and HP1b binding inh 39%.
